# Test results as given in ChEMBL document CHEMBL3988442, “University of Dundee, Small-Polar-MMV Screening Library” (2021).
# Screen size: about 69,000 compounds; about 1,000 (1.4%) showed an effect of 50% or more. This excerpt belongs to a sample that is enriched for strong results.
# System: Leishmania donovani
# Experiment: Leishmania intramacrophage assay
# Type: functional, organism-based
# Set-up: scale not given: in the data most compounds retested in dose-response had high values
Structure (SMILES),"Percent Effect (30.3 µM, […]) [%]","Percent Effect (30 µM, 30.03 µM) [%]"
CCOCC(O)CN1CCN(C(=O)C2CCC2)CC1 (configuration not stated),23.63,
Cc1ccc(CNC2(Cc3cc(CC(C)C)on3)COC2)o1,-12.32,
N#Cc1cnc2c(F)cc(F)cc2c1NC1CCN(CC(N)=O)CC1,54.87,
Cc1ncc(C)c(N2CCCC(CO)(Cc3cccc(Cl)c3)C2)n1 (configuration not stated),,20.29
CN(CC(=O)Nc1ccccc1C(=O)NC1CC1)Cc1ccccc1Cl,31.64,
Cc1nc(C2CCCNC2)cc(N(C)CCc2cn[nH]c2)n1 (configuration not stated),29.46,
COCCCNC(=O)Cc1nc(-c2ccncc2)n[nH]1,-25.69,
Cc1noc([C@@]23CCO[C@@H]2CCN(C(=O)C2CCOCC2)C3)n1,,-29.55
CN(C)c1ccnc(N2CCC(NCCOc3ccccc3)CC2)n1,79.37,
CC(=O)Nc1ccc(C(=O)N(C)Cc2cccc(F)c2)s1,-28.94,
CC(Nc1ncnc2c1CCNC2)c1ccc2c(c1)CCCC2 (configuration not stated),82.26,
CCCOCCn1ncc(N2CCc3ccccc3C2)cc1=O,-24.62,
O=C1CC2(CCN(Cc3ccc4cccc(O)c4n3)CC2)CN1,0.5464,
c1ccc(Oc2cccc(OC34CCCN(CC3)C4)c2)cc1 (configuration not stated),65.6,
Cl.c1ccc(CCNc2cccc(C3CCCNC3)n2)cc1 (configuration not stated),71.14,
CCN(CCSc1ccccc1)C(=O)c1cn([C@H]2CC[C@@H](N)CC2)nn1,13.68,
CCOC1(C)C(=O)c2ccccc2N1Nc1ccccc1C(=O)CC (configuration not stated),19.56,
O=C(Cc1nc(-c2ccncc2)n[nH]1)N1CCOCC1,-34.22,
COc1c(CNCc2ccccc2-n2ccnc2)c(C)nn1C,-14,
Cn1cc(CN2CCC[C@]3(C[C@@H](Oc4ncccc4F)CO3)C2)cn1.O=C(O)C(F)(F)F.O=C(O)C(F)(F)F,62.31,
CN(C)C[C@@H]1CN(Cc2ccccc2C#N)C[C@@H]1CO,-11.66,
CCNC(=O)[C@@H]1C[C@H](N)CN1Cc1ccc(Sc2ccc(C)cc2)o1,-2.33,
Cn1ccnc1C(=O)NC[C@@H]1OC[C@H]2CN(CC3CC3)CC[C@H]21.O=C(O)C(F)(F)F,33.21,
C[C@@H]1CN(Cc2cccc(F)c2)C[C@]12CCN(Cc1cccnc1)C2=O.O=C(O)C(F)(F)F.O=C(O)C(F)(F)F,-0.6911,
COc1cc2nc(NCc3cc(C)on3)nc(N)c2cc1OC,-3.382,
Cc1c(-c2c(-c3ccccc3)ncn2[C@H](CO)C(=O)O)cnn1C,25.35,
Cc1noc(C)c1CN(C)Cn1c(=O)n(C)c2ccccc21,5.674,
